Compound activity from PubChem BioAssay.
HEK293 tox = kills HEK 293 cells | 94,000 compounds, 6.6% hits | AID 1345083 | HEK 293 viability, ATP luminescence (CellTiter-Glo), 48-72 h | Potency, µM (highest dose often 115 µM), most hits filed as inhibitors; note: nearly all actives have a fitted effect of over 60% in size
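qHTS cytotoxicity; HEK 293, 250 cells/well; compound pinned; 48 or 72 hr, 37 degree Celsius, 5% CO2, 95% humidity; CellTiter-Glo, 10 min RT; luminescence (ATP).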
NPR1 antag = antagonists of human natriuretic peptide receptor Npr1; P16066; HEK293 hNpr1 GloSensor cGMP, ANP-stimulated luminescence; Potency, µM (top dose mostly 46.3 µM), usual class: inhibitors; 76,000 compounds, 1.6% hits; calls by dose curve; note: nearly all actives have a fitted effect of over 60% in size
Target sequence (P16066 whole entry, looked up): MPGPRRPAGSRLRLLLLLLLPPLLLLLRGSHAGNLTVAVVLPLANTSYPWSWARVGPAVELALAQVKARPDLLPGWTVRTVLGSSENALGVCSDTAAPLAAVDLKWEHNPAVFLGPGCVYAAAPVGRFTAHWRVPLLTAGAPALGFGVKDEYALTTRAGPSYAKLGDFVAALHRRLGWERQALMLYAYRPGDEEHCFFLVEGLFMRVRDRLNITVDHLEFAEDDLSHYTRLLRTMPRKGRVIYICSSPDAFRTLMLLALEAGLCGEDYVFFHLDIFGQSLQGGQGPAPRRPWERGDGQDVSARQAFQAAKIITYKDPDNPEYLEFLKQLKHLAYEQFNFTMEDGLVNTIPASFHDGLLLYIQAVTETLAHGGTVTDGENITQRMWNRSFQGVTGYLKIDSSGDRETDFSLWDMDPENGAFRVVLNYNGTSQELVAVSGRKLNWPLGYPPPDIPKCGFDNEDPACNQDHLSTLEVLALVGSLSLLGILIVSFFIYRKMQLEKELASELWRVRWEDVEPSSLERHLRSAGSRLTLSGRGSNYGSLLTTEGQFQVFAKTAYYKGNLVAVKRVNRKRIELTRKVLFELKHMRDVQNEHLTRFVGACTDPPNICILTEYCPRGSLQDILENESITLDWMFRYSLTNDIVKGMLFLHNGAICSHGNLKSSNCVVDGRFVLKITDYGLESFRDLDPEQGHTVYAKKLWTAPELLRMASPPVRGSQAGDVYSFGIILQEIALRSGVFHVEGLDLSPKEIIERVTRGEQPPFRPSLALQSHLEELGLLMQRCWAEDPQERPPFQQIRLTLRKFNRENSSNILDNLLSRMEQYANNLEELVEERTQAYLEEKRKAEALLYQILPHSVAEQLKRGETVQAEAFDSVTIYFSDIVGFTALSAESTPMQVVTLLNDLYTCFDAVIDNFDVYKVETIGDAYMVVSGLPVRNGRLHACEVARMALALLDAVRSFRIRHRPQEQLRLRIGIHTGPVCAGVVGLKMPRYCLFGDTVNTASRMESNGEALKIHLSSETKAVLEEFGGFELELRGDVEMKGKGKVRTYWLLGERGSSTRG
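HEK293 cells stably expressing human Npr1 and cGMP GloSensor pGS-40F, loaded 2 h with 2% GloSensor reagent, given compound 30 min at room temperature. Luminescence read before and 20 min after 0.1 nM hNppA.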
GPT2 inh = GPT2 alanine aminotransferase inhibition | AID 1671188 | 100,000 compounds, 0.25% hits | Potency, µM (series often up to 57.7 µM), actives largely listed as inhibitors | Recombinant GPT2, coupled pyruvate oxidase/HRP Amplex Red fluorescence | Q8TD30; note: nearly all actives have a fitted effect of over 60% in size
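Fluorescence read-out: pyruvate from GPT2 turnover coupled to pyruvate oxidase, HRP and Amplex Red (0.2mM ThPP, 0.2U/mL PO and HRP, 50uM Amplex final). Substrates 250uM a-KG, 2mM L-alanine; enzyme 10ng/uL; 30 min RT.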
FLuc inh-1 = blocks purified firefly luciferase enzyme activity; P08659; purified P. pyralis luciferase, luminescence, biochemical; Potency, µM (series often up to 115 µM), hits mostly inhibitors; 76,000 compounds, 2.5% hits; AID 1347043; note: nearly all actives have a fitted effect of over 65% in size
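FLuc 10nM, D-luciferin 10uM, ATP 10uM, Mg acetate 10mM, Tris acetate pH 7.5, Tween/BSA; cpd qHTS; enzyme added last; CCD luminescence.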
3T3 cytotox = cytotoxic compounds in NIH 3T3 cells; NIH 3T3 viability, CellTiter-Glo ATP luminescence, 48-72 h; Potency, µM (titrated, usually from 96.7 µM), usual class: inhibitors; 94,000 compounds, 4.3% hits; AID 1345082; note: nearly all actives have a fitted effect of over 55% in size
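Cytotoxicity was measured by CellTiter-Glo ATP luminescence after 48 or 72 h compound exposure at 37 °C. Mouse NIH 3T3 fibroblasts were seeded at 400 cells/well and dosed by 23 nL pin transfer.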
FLuc SDR -ATP = binders stabilizing firefly luciferase, without ATP; shares compounds with FLuc inh-1; Purified FLuc-C-HiBiT, Nano-Glo HiBiT luminescence, no ATP; Potency, µM (highest dose often 32.7 µM), hits mostly activators; 1,300 compounds, 7.8% hits; note: nearly all actives have a fitted effect of over 55% in size
FLuc SDR ATP = stabilizes firefly luciferase with ATP present; shares compounds with FLuc inh-1; purified FLuc-C-HiBiT + ATP, HiBiT complementation luminescence; Potency, µM (doses to about 32.7 µM), most hits filed as activators; 1,300 compounds, 8.7% hits;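 note: signal reports ligand binding via conformational change of the enzyme rather than luciferase catalysis; nearly all actives have a fitted effect of over 55% in size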
FLuc inh-2 = firefly luciferase enzyme inhibition; shares compounds with FLuc inh-1; purified FLuc-C-HiBiT enzyme, luciferin luminescence; Potency, µM (titrated, usually from 32.7 µM), most hits filed as inhibitors; 1,300 compounds, 42% hits; note: nearly all actives have a fitted effect of over 70% in size
A number is an active result. An excerpt weighted towards active compounds, which were near 10% of everything screened. Unless noted, calls come from the whole dose curve; as a rule, active = well fitted curve in the direction sought with a large enough effect; inconclusive = small, poorly fitted or top-dose-only effect, or another doubt; inactive = no such curve, though single readings can be large; an effect the other way counts as inactive or inconclusive.

Screening Cc1ccn2c(Nc3ccc(C(C)C)cc3)c(-c3cccs3)nc2c1 returned FLuc SDR -ATP inactive, FLuc SDR ATP inactive and FLuc inh-2 inconclusive.
`CC(=O)N1CCN(CC[C@H]2CN(C(=O)Cc3ccccc3)CC[C@H]2CC(=O)O)CC1` gave HEK293 tox inactive, NPR1 antag inactive, GPT2 inh inactive, FLuc inh-1 inactive and 3T3 cytotox inactive.
For C=C1CC(=O)C2OC2(C)CC2OC(=O)C(=C)C2C(O)C1OC(=O)/C(C)=C\C (stereo unspecified) the results were GPT2 inh inactive.
`O=C(COc1ccccc1)NCC12CCC=C1N(CC1CC1)C(=O)CC2` (stereo unspecified) gave HEK293 tox inconclusive, GPT2 inh inactive and 3T3 cytotox inconclusive.
Cc1ccc2nc3n(c2c1)[C@@H](CNCc1ccccc1)COC3 was read as HEK293 tox inconclusive, NPR1 antag inconclusive, GPT2 inh inactive, FLuc inh-1 inactive and 3T3 cytotox inconclusive.
For O=C1NCc2ccccc2CC12CCN(Cc1ccncc1Cl)CC2 the results were HEK293 tox inactive, GPT2 inh inactive and 3T3 cytotox inactive.
COc1ccc(-c2ncc3c(n2)OCCN(C)C3=O)cc1F was read as FLuc SDR -ATP inconclusive, FLuc SDR ATP inconclusive and FLuc inh-2 18µM.
COc1ccc(N2CCN(C(=O)Cn3cccc3-c3nc(-c4ccc5c(c4)OCO5)no3)CC2)cc1 was read as HEK293 tox inactive, NPR1 antag inactive, GPT2 inh inactive, FLuc inh-1 inactive, 3T3 cytotox inactive, FLuc SDR -ATP inactive, FLuc SDR ATP inactive and FLuc inh-2 inactive.
`CCS(=O)(=O)N1C[C@@H](COC)[C@H](c2nc(C)no2)C1` gave HEK293 tox inactive, NPR1 antag inactive, GPT2 inh inactive, FLuc inh-1 inactive and 3T3 cytotox inactive.
`CCS(=O)(=O)N1CCC2(CC1)c1[nH]c3ccccc3c1CCN2C` gave HEK293 tox inconclusive, NPR1 antag inactive, GPT2 inh inactive, FLuc inh-1 inactive and 3T3 cytotox inactive.
Screening O=C(NCCc1cccs1)C1CCN(C(=O)c2ncn3c2COC(c2ccccc2)C3)CC1 (stereo unspecified) returned HEK293 tox inactive, NPR1 antag inactive, GPT2 inh inactive, FLuc inh-1 7.1µM, 3T3 cytotox inactive, FLuc SDR -ATP inactive, FLuc SDR ATP inconclusive and FLuc inh-2 4.4µM.
For Cc1ccc(NC(=O)/C=C/c2ccccc2Cl)cc1Cl the results were FLuc SDR -ATP inactive, FLuc SDR ATP inactive and FLuc inh-2 inconclusive.
CC(C)Oc1cccc(-c2cccc(COc3ccc4c(cnn4CC[S+](C)(=O)[O-])c3)c2)c1 was read as HEK293 tox 28µM, NPR1 antag inconclusive, GPT2 inh inactive, FLuc inh-1 6.3µM, 3T3 cytotox inconclusive, FLuc SDR -ATP inactive, FLuc SDR ATP inactive and FLuc inh-2 inconclusive.
For C=CCCC(CN1CCOCC1)Oc1cc(C)nc(-c2ccccc2)n1 (stereo unspecified) the results were HEK293 tox inconclusive, NPR1 antag inactive, GPT2 inh inactive, FLuc inh-1 inactive and 3T3 cytotox inactive.
`COc1ccc(-c2ccc(COc3ccc4c(cnn4CCC(=O)O)c3)cc2)c(Cl)c1` gave HEK293 tox inconclusive, NPR1 antag inactive, GPT2 inh inactive, FLuc inh-1 inconclusive and 3T3 cytotox inactive.
For COc1ccc2c(c1)CCN=C2C[C@H]1CN(C(=O)N2CCOCC2)CC[C@H]1CC(=O)O the results were HEK293 tox inactive, NPR1 antag inactive, GPT2 inh inactive, FLuc inh-1 inactive and 3T3 cytotox inactive.
`Cn1cc(-c2cnc(Nc3ccc(N4CCOCC4)cc3)c3c2CCO3)cn1` gave HEK293 tox inconclusive, NPR1 antag inactive, GPT2 inh inconclusive, FLuc inh-1 4µM, 3T3 cytotox inconclusive, FLuc SDR -ATP inconclusive, FLuc SDR ATP inconclusive and FLuc inh-2 14µM.
`Cc1cccc(C(=O)Nc2nc3c(s2)CCCC3)c1` gave FLuc SDR -ATP inconclusive, FLuc SDR ATP inconclusive and FLuc inh-2 2.5µM.
For COc1ccc(/C=C/c2ccc3c(c2)C(=O)N2CC[C@H](NC(=O)CCC(=O)O)[C@H]2C(=O)N3)cc1 the results were HEK293 tox inactive, NPR1 antag inactive, GPT2 inh inactive, FLuc inh-1 6.3µM, 3T3 cytotox inactive, FLuc SDR -ATP inconclusive, FLuc SDR ATP inconclusive and FLuc inh-2 inconclusive.
For O=C([C@@H]1C[C@@H](O)[C@H](O)[C@@H]2NC(=S)N(c3ccc4c(c3)OCO4)[C@@H]21)N1CCOCC1 the results were HEK293 tox inactive, NPR1 antag inactive, GPT2 inh inactive, FLuc inh-1 5µM, 3T3 cytotox inactive, FLuc SDR -ATP inactive, FLuc SDR ATP inconclusive and FLuc inh-2 inconclusive.
`CS(=O)(=O)N1CCCN(C(=O)Cc2ccc(OC(F)(F)F)cc2)c2ccccc21` gave HEK293 tox inconclusive, NPR1 antag inactive, GPT2 inh inactive, FLuc inh-1 inactive and 3T3 cytotox inconclusive.
`COc1ccccc1C(=O)Nc1ccc(-c2nc3ccccc3s2)c(C)c1` gave FLuc SDR -ATP inactive, FLuc SDR ATP inactive and FLuc inh-2 inconclusive.
Screening O=C(Nc1cccc(-c2ccc(N3CCOCC3)nn2)c1)Nc1cccc(Cl)c1F returned HEK293 tox 22µM, NPR1 antag inconclusive, GPT2 inh inactive, FLuc inh-1 1.6µM, 3T3 cytotox 32µM, FLuc SDR -ATP inactive, FLuc SDR ATP inactive and FLuc inh-2 5.6µM.
